Experimental data published in the supplement of paper PMC6411743.
± gives the standard deviation of the averaged measurements. The full data set covers some 6,500 targets. This sample favours those with the largest changes.

Compound: Nc1ncnc2c1ncn2[C@@H]1O[C@H](COP(=O)(O)OP(=O)(O)OP(=O)(O)O)[C@@H](O)[C@H]1O [adenosine triphosphate]
Assay: NP40-soluble protein abundance relative to vehicle (solubility fold change) (ratio); higher = more soluble protein in presence of ATP
How it was run: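 Jurkat crude lysate (Dounce-homogenised) was treated with eight concentrations from 0.1 to 10 mM for 10 min at room temperature, then 3 min at 37 °C. It was solubilised with 0.8% NP40 and benzonase (60 min, 4 °C) and ultracentrifuged, and the supernatant was TMT-labelled for LC-MS/MS. Intensities were vsn-normalised, and the value is the fold change against the NP40-processed vehicle per replicate, from three independent experiments.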

UniProt Q5TC12, sequence (Q5TC12 whole entry, one chain of several): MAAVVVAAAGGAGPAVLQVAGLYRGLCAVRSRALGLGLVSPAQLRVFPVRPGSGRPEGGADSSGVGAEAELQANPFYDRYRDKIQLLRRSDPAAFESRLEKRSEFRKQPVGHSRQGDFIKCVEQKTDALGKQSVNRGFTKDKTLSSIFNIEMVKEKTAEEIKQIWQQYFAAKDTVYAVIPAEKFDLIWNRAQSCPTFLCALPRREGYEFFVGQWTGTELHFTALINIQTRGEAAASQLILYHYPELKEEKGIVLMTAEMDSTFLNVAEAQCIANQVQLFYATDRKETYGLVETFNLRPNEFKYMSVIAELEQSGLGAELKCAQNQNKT
UniProt O95232, sequence (O95232 whole entry, one chain of several): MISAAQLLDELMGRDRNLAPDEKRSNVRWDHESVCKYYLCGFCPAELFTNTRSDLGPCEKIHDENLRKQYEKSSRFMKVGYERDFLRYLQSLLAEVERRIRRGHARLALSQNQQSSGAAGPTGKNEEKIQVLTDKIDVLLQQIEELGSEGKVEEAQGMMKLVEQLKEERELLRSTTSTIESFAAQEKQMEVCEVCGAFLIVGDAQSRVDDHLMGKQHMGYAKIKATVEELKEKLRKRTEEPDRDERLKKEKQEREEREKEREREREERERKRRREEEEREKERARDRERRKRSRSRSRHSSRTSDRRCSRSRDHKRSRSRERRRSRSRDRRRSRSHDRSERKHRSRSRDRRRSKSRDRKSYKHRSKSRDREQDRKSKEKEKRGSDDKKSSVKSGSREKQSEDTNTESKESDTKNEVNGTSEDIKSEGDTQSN
UniProt P25686, sequence (P25686 whole entry, one chain of several): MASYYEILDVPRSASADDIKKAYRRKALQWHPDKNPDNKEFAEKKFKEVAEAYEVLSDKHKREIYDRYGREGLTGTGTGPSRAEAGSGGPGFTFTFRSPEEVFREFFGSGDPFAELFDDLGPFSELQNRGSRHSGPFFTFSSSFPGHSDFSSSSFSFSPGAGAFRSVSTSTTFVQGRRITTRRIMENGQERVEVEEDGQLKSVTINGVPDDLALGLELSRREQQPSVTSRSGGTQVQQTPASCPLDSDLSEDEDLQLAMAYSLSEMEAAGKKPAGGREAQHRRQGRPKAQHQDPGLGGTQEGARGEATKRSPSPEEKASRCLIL
UniProt O75955, sequence (O75955 whole entry, one chain of several): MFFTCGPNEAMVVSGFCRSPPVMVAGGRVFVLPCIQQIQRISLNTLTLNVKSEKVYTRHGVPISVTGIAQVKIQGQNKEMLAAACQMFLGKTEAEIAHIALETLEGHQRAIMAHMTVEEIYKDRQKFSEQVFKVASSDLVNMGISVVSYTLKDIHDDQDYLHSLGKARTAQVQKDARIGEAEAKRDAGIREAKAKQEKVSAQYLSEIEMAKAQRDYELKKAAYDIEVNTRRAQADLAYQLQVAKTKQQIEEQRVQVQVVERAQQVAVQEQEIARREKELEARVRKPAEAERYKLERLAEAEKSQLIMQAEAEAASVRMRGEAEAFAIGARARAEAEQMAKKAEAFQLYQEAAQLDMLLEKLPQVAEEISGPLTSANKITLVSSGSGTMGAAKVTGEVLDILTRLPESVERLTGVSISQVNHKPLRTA
UniProt Q7Z478, sequence (Q7Z478 whole entry, one chain of several): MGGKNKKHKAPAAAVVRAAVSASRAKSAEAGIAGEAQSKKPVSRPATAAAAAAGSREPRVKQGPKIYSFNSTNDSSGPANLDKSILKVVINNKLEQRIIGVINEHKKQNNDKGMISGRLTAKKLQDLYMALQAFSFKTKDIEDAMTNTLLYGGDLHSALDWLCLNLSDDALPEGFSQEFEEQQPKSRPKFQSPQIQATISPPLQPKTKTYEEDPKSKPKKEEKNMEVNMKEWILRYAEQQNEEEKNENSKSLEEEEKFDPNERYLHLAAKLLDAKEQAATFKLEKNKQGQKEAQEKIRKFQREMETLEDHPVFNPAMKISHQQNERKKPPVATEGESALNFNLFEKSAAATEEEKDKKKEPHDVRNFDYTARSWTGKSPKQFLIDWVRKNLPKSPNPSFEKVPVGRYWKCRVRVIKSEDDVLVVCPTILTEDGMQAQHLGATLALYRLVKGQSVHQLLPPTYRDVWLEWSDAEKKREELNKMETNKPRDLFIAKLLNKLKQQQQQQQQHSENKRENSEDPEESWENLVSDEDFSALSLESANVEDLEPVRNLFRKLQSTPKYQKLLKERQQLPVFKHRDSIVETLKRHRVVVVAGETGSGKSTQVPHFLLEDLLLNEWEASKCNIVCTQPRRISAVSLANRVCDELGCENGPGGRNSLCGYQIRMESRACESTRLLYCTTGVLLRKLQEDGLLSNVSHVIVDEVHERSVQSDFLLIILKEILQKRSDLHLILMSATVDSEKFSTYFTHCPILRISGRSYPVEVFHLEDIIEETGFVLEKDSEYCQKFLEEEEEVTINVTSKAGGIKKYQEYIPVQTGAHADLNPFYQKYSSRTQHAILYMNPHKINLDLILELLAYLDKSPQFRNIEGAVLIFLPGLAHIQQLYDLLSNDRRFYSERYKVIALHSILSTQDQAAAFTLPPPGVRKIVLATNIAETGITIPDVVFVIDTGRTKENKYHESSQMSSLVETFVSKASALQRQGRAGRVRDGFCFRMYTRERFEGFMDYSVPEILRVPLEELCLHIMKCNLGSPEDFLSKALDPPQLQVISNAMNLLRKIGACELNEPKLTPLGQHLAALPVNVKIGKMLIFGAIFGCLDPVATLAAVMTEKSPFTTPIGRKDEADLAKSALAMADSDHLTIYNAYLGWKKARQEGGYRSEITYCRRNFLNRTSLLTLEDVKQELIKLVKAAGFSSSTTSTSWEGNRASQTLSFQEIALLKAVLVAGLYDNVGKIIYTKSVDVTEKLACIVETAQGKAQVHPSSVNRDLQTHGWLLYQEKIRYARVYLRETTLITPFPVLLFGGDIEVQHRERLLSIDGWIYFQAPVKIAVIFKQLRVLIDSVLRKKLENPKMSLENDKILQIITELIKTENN
UniProt P29692, sequence (P29692 whole entry, one chain of several): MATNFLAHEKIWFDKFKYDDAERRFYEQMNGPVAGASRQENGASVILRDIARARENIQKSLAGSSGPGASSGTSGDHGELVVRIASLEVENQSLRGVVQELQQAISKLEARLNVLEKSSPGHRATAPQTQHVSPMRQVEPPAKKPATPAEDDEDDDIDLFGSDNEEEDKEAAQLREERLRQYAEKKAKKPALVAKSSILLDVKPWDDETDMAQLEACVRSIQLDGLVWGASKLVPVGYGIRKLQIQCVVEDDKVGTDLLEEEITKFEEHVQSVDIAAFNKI
UniProt B0I1T2, sequence (B0I1T2 whole entry): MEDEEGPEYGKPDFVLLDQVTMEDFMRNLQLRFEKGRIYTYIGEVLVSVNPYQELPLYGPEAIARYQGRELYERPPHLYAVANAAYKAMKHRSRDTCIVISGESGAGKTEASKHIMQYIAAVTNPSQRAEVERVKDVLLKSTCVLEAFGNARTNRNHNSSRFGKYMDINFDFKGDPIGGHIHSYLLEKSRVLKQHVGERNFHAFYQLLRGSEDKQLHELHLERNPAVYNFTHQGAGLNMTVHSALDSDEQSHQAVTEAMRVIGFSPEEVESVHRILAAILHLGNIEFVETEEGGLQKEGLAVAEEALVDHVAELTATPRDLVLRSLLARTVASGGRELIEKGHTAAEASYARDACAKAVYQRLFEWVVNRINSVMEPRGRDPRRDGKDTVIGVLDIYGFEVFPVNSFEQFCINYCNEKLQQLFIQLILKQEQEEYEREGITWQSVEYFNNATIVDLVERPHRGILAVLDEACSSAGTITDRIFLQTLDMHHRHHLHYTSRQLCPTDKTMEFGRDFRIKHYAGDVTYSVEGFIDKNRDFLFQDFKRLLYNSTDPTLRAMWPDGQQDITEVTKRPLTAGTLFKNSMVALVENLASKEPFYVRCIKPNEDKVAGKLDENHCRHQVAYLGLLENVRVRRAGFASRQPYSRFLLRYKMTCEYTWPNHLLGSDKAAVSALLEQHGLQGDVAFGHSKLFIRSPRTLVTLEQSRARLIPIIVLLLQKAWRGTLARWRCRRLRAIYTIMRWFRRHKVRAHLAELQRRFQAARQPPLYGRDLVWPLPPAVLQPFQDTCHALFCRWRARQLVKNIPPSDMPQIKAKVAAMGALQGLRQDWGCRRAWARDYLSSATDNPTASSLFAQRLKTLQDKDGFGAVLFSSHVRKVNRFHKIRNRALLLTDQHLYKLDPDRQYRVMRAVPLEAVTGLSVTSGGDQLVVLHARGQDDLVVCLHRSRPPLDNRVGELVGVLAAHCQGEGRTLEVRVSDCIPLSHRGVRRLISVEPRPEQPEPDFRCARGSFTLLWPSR
UniProt Q9UKS7, sequence (Q9UKS7 whole entry, one chain of several): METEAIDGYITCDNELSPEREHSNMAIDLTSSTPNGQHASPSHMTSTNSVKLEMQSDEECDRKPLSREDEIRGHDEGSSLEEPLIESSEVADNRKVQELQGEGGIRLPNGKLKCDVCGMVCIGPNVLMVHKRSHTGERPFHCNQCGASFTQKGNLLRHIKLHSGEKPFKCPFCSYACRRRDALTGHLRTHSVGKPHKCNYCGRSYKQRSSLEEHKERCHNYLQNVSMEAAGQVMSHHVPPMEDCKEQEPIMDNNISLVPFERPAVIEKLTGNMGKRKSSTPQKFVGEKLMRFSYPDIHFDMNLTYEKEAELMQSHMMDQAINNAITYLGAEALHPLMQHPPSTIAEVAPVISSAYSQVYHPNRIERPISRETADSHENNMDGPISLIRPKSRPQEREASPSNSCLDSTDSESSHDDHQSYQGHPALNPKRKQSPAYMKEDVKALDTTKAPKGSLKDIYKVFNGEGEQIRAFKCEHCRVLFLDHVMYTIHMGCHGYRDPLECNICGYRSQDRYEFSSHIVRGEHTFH
UniProt Q96MF7, sequence (Q96MF7 whole entry, one chain of several): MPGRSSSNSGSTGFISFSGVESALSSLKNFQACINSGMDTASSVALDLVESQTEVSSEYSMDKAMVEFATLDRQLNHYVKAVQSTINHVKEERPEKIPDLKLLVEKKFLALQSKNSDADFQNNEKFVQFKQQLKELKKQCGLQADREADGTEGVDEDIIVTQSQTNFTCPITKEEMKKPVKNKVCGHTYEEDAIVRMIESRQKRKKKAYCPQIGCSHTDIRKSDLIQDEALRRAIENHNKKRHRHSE

Target	NP40-soluble protein abundance (concentration: 1mM)	NP40-soluble protein abundance (concentration: 2mM)	NP40-soluble protein abundance (concentration: 4mM)	NP40-soluble protein abundance (concentration: 6mM)	NP40-soluble protein abundance (concentration: 8mM)	NP40-soluble protein abundance (concentration: 10mM)
A0A0B4J220 (UniProt E9PRG8)	1.02 ± 0.028	1.11 ± 0.066	1.27 ± 0.17	1.31 ± 0.091	1.42 ± 0.27	1.56 ± 0.23
UniProt O15379|O15379-2	1 ± 0.019	0.9928 ± 0.0062	0.985 ± 0.04	0.994 ± 0.053	1.04 ± 0.044	1.03 ± 0.065
E9PJI1|Q92993-3|Q92993-4|Q92993|Q92993-2 (UniProt Q92993)	1.06 ± 0.12	0.959 ± 0.11	1.13 ± 0.17	1.1 ± 0.19	1.06 ± 0.21	1.13 ± 0.1
F8W060|Q9BZF1 (UniProt Q9BZF1)	0.936 ± 0.018	0.933 ± 0.035	0.939 ± 0.018	0.927 ± 0.046	0.964 ± 0.013	0.959 ± 0.045
G5E9W3|Q9UKF6 (UniProt Q9UKF6)	1.09 ± 0.073	1.1 ± 0.029	1.14 ± 0.025	1.11 ± 0.048	1.14 ± 0.029	1.18 ± 0.052
C9JRD2|C9JXB9|P25686|P25686-2 (UniProt P25686)	0.969 ± 0.038	0.956 ± 0.019	0.956 ± 0.022	0.971 ± 0.06	0.973 ± 0.016	0.977 ± 0.025
D0EV57|P01889|P10321|P13746-2|P16188|P30493|P30499|P30504|P30505|P30508|P30685|Q29865|Q29963|Q5SRN5|Q6DU44|Q8MH48|A0A140T912|E9PIB1|O19617|Q29940|Q29718 (UniProt Q29718+Q29940+E9PIB1+Q8MH48+Q6DU44+Q5SRN5+D0EV57+P01889+P10321+P30505+P13746+P30499+P16188+P30493+Q29865+P30504+P30508+P30685+O19617+Q29963)	0.961 ± 0.026	0.9786 ± 0.0089	0.9485 ± 0.0059	0.977 ± 0.013	0.949 ± 0.022	0.96 ± 0.015
I3L448|Q5TC12 (UniProt Q5TC12)	0.982 ± 0.049	0.985 ± 0.028	0.983 ± 0.046	0.998 ± 0.04	0.96 ± 0.04	0.952 ± 0.022
J3KPP4|O95232 (UniProt O95232)	2.04 ± 0.11	2.06 ± 0.14	2.12 ± 0.1	2.32 ± 0.14	2.27 ± 0.13	2.32 ± 0.18
A0A087WYN9|Q7Z478 (UniProt Q7Z478)	2.24 ± 0.062	2.31 ± 0.051	2.45 ± 0.092	2.57 ± 0.045	2.68 ± 0.07	2.74 ± 0.062
A8MT02|P14678|P14678-2|P14678-3 (UniProt P14678)	1.22 ± 0.14	1.34 ± 0.089	1.47 ± 0.05	1.7 ± 0.26	1.7 ± 0.22	1.63 ± 0.13
E7EX59|E9PDR0|P05166|P05166-2|E7EUY3 (UniProt P05166)	0.992 ± 0.049	0.971 ± 0.02	0.968 ± 0.012	0.973 ± 0.046	0.998 ± 0.033	0.979 ± 0.03
UniProt O00567	1.04 ± 0.038	1.1 ± 0.033	1.24 ± 0.02	1.38 ± 0.06	1.68 ± 0.064	2.11 ± 0.2
A0A0C4DGB9|Q9H2U2 (UniProt Q9H2U2)	0.971 ± 0.022	0.97 ± 0.029	0.953 ± 0.03	0.93 ± 0.051	0.952 ± 0.038	0.919 ± 0.037
B4DWF2|Q9UKS7|Q9UKS7-2 (UniProt Q9UKS7)	1.02 ± 0.062	1.03 ± 0.072	1.04 ± 0.061	1.11 ± 0.089	1.1 ± 0.061	1.2 ± 0.066
I3L1H5|Q9BZG8 (UniProt Q9BZG8)	0.984 ± 0.17	1.03 ± 0.12	0.987 ± 0.16	0.898 ± 0.12	0.987 ± 0.16	0.917 ± 0.13
NUDT21 (UniProt O43809)	1.95 ± 0.11	2.06 ± 0.064	2.18 ± 0.1	2.25 ± 0.052	2.31 ± 0.1	2.213 ± 0.019
B4DZG1|Q9Y483-3|Q9Y483 (UniProt Q9Y483)	1.19 ± 0.023	1.25 ± 0.027	1.36 ± 0.057	1.41 ± 0.082	1.5 ± 0.032	1.56 ± 0.049
A0A0D9SEU5|Q6VN20|Q6VN20-3|R4GMX8 (UniProt Q6VN20)	0.968 ± 0.017	0.944 ± 0.05	0.979 ± 0.02	0.996 ± 0.11	0.935 ± 0.028	0.951 ± 0.036
H7C0H2|Q96EV2|H0Y3K4 (UniProt Q96EV2)	0.963 ± 0.093	0.942 ± 0.056	0.956 ± 0.086	0.982 ± 0.075	0.958 ± 0.067	0.951 ± 0.059
A0A0G2JPP5|Q14160|Q14160-3|A0A0G2JNZ2 (UniProt Q14160)	0.973 ± 0.016	0.96 ± 0.02	0.9694 ± 0.0075	0.98 ± 0.023	0.93 ± 0.021	0.941 ± 0.031
J3KTE4|J3QR09|P84098 (UniProt P84098)	1.01 ± 0.053	1 ± 0.027	0.968 ± 0.07	0.966 ± 0.043	0.908 ± 0.057	1.05 ± 0.094
E9PB61|Q86V81 (UniProt Q86V81)	1.04 ± 0.094	1.09 ± 0.07	1.22 ± 0.13	1.44 ± 0.15	1.53 ± 0.13	1.66 ± 0.24
HAT1 (UniProt O14929)	1.01 ± 0.16	0.995 ± 0.098	0.957 ± 0.08	0.895 ± 0.15	0.97 ± 0.09	0.955 ± 0.04
E5RFJ1|Q96MF7 (UniProt Q96MF7)	1.04 ± 0.053	1.04 ± 0.012	1.03 ± 0.017	1.09 ± 0.036	1.01 ± 0.018	1 ± 0.034
G3V0I5|P49821|P49821-2 (UniProt P49821)	0.986 ± 0.025	0.96 ± 0.02	0.944 ± 0.033	0.94 ± 0.056	0.962 ± 0.052	0.953 ± 0.046
E9PRY8|P29692|P29692-2|P29692-3|P29692-4 (UniProt P29692)	0.959 ± 0.054	0.931 ± 0.034	0.894 ± 0.03	0.912 ± 0.091	0.88 ± 0.042	0.865 ± 0.015
C9JJN9|Q8N3P4|Q8N3P4-2|Q8N3P4-3 (UniProt Q8N3P4)	1.01 ± 0.053	0.984 ± 0.04	0.994 ± 0.068	0.9606 ± 0.0047	0.955 ± 0.039	0.979 ± 0.023
A2ABJ5|O75955|A0A140T9R1 (UniProt O75955)	1.03 ± 0.047	0.948 ± 0.029	0.926 ± 0.012	0.925 ± 0.11	0.931 ± 0.071	0.916 ± 0.052
MYO1G (UniProt B0I1T2)	3.09 ± 0.27	3.32 ± 0.48	3.48 ± 0.58	3.19 ± 0.4	3.7 ± 0.64	3.52 ± 0.5
